CHX counter: counter-screen hit for Shiga toxin inhibitors, cycloheximide | max response, % | AID 2314 | 300,000 compounds, 12% hits | cell reporter, cycloheximide protein synthesis inhibition counterscreen; in the data active = max response mostly above about 13%, no sharp cut-off; inactive = mostly below about 14%; note: read at 38.3 µM for the half of the compounds with a filed dose; 0% is about no effect
Marburg entry inh: Marburg virus entry inhibition. AID 540276. Marburg virus pseudotyped entry inhibition, cell reporter. 300,000 compounds, 1.8% hits. Potency, µM (top dose mostly 37.8 µM), inactives show top-dose activity change, negative = inhibition, usual class: inhibitors; calls by dose curve; tested in HEK293 cells; note: potency is the fitted concentration of half-maximal effect; % is set by controls: 0 for no effect and ±100 for the full control effect
AMA1 RON2 block: disrupts binding of P. falciparum AMA1 to RON2; AlphaScreen AMA1-biotinylated RON2 peptide binding; Potency, µM (series often up to 58.2 µM), for the others: at the highest dose activity change, negative = inhibition, usual class: inhibitors; 360,000 compounds, 0.2% hits; active = well fitted inhibition curve with a large enough effect; inconclusive = small, poorly fitted or top-dose-only effect; inactive = no such curve, though single readings can be large or run the other way;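 note: potency is the fitted concentration of half-maximal effect; 0% = vehicle wells and -100% = peptide control; nearly all actives have a fitted effect of over 45% in size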
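AMA1 (3D7) with his tag at 25 nM final met compounds first, then biotinylated RON2 peptide at 25 nM; detection used donor plus acceptor beads, 10 µg/mL apiece, read by AlphaScreen after 30 min at room temperature.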
Lassa entry inh: inhibitors of Lassa virus binding or cell entry. Lassa virus pseudotype entry inhibition, cell reporter. Potency, µM (doses to about 37.9 µM), inactives show at the highest dose activity change, negative = inhibition, hits mostly inhibitors. 300,000 compounds, 1.2% hits; calls by dose curve; tested in HEK293 cells; note: potency is the fitted concentration of half-maximal effect; % is set by controls: 0 for no effect and ±100 for the full control effect; nearly all actives have a fitted effect of over 50% in size
Shiga inhibitor: Shiga toxin inhibition. inhibition, % at 38.7 µM. Vero cells, Shiga toxin protein synthesis inhibition reporter. 290,000 compounds, 9.2% hits. AID 2315; in the data active = inhibition mostly above about 28%, no sharp cut-off; inactive = mostly below about 43%; note: 0% is about no effect
Numbers without * were called inactive; i = inactive; ? = inconclusive; · = no result given; + = active, no number; [ ] = another dose, or the depositor's remark. Shown is part of a subset that was picked to be rich in hits.

SMILES | CHX counter | Marburg entry inh | AMA1 RON2 block | Lassa entry inh | Shiga inhibitor
CC1=NN(c2ccccc2)C(=O)C1N=Nc1ccc(S(N)(=O)=O)cc1 (stereo not given) | 1 | · | -1% | · | -3
CCCNC(=O)C(=O)N/N=C/c1cccs1 | 21* | 17% | -5% | 6% | 15
Nc1nc(-c2ccccc2)nc2sc3c(c12)CCCC3 | 53* | ? | -4% | ? | 124*
COc1cccc2cc(C(=O)NCc3ccco3)c(=Nc3ccc(C(=O)O)cc3)oc12 | 76* | 8% | 2% | 4% | 196*
COc1cccc(Cn2c(Oc3cc(C)cc(C)c3)nc3c2c(=O)n(C)c(=O)n3C)c1 | · | 19%[46.1 µM] | · | ? | ·
CCOC(=O)c1sc(NC(=O)c2ccc(C)s2)cc1C | 65* | -19% | 6% | ? | 68*
O=C(NCCc1ccccc1)c1cccc([N+](=O)[O-])c1 | 82* | ? | 1% | 4% | +
COc1ccc(-c2oc3ccc(-c4cc(OC)c(OC)c(OC)c4)cc3c2C#Cc2ccccn2)cc1 | · | · | 11% | · | ·
Oc1ccccc1N=Cc1sc2ccccc2c1Cl | 40* | ? | -1% | -28% | 29*
Cc1cc(C)c2oc(-c3cccc(NC(=O)c4cc5ccccc5o4)c3)nc2c1 | · | · | · | 9%[46.1 µM] | ·
CN(C)Cc1c(O)ccc2occ(C(=O)c3ccccc3)c12 | 25* | -20% | -10% | -6% | 65*
O=C1C2=C(NC(=S)NC2c2ccc(Cl)cc2)NC(c2ccc(Cl)cc2)N1c1ccc(Cl)cc1 (stereo not given) | -2 | 16µM* | 79% | -1% | 10
Cc1ccnc(N=Cc2c(O)ccc3oc4c(c23)CCCC4)c1 | 26* | -2% | · | ? | 8
COc1cccc2c1OC1(C)CC2NC(=O)N1c1cccc(C(=O)Nc2ccc3c(c2)OCCO3)c1 (stereo not given) | 33* | 1% | 0% | -1% | 93*
COC(=O)C1=C(C(=O)OC)[C@@H]2Nc3ccccc3[C@@]23C[C@@H](C(=O)OC)N(C(=O)NC(C)(C)C)C3=N1 | · | 2%[14.2 µM] | · | · | ·
COc1ccc(C(CC(=O)NCc2ccc(Cl)cc2)N2Cc3ccccc3C2=O)cc1OC (stereo not given) | · | · | · | -8%[46.1 µM] | ·
CC(C)(C)c1ccc(OCc2ccc(C(=O)N/N=C/c3ccc([N+](=O)[O-])cc3)o2)cc1 | 24 | ? | -13% | ? | 58*
CCC(c1nnc(SCC(=O)Nc2cc(S(C)(=O)=O)ccc2Cl)n1Cc1ccccc1)N(C)C (stereo not given) | -3 | 10% | 33% | 9% | -13
CC1CCN(S(=O)(=O)c2ccc3c(c2)N(C)C(=O)CC(=O)N3C)CC1 | -2 | 1%[46.1 µM] | -1% | -13%[46.1 µM] | 11
COc1cccc(C(=O)CC(=O)C(=O)Nc2cc(OC)ccc2OC)c1 | -3 | -5%[46.1 µM] | 36% | ? | -2
CCOc1cc(/C=N/NC(=O)c2cc(C3CC3)[nH]n2)ccc1O | 6 | -6%[46.1 µM] | 37% | 0% | 24
COC(=O)c1ccn(-c2nc(-c3ccc(Cl)cc3)cc(C(F)(F)F)n2)n1 | · | 5%[46.1 µM] | · | -1%[46.1 µM] | ·
C[C@](N)(Cc1ccc(O)c(O)c1)C(=O)O | -1 | ? | 11µM* | ? | -7
Cn1cnc([N+](=O)[O-])c1S(=O)(=O)c1ccc(Cl)cc1 | -3 | ? | 12% | 20µM* | 10
Cc1nc2cc(Cl)c(Cl)cc2nc1C | 48* | 1% | -6% | -5% | +
SMILES | CHX counter | Marburg entry inh | AMA1 RON2 block | Lassa entry inh | Shiga inhibitor
Cn1c(C(=O)N2CCCC(C(=O)NCc3cccs3)C2)cc2sccc21 (stereo not given) | -1 | -3% | 0% | 0% | 15
COC(=O)c1ccc2c(C)c(C(C)(C)O)[nH]c2c1 | 15* | · | 0% | · | 37
Cc1nc(-c2ccccn2)sc1C(=O)Nc1ccc(Cl)c(Cl)c1 | 26* | 11% | 15% | 4% | 128*
COc1ccc(NC(=O)CCC(=O)Nc2nnc(C3CCCCC3)s2)c(OC)c1 | -3 | · | 14% | · | -3
CC(C)C(=O)Nc1cccc(-c2csc(-c3ccccc3)n2)c1 | 32* | ? | 5%[11.6 µM] | -23% | 33*
O=C(c1ccco1)N1CCN(c2ccc(Cl)cc2)CC1 | 37* | ? | 5% | ? | 79*
Cc1cc(C)cc(NC(=O)c2ccc(NC(=O)c3ccco3)cc2)c1 | 1 | ? | -6% | -26%[46.1 µM] | -8
COc1ccc(C(=O)NCCc2c[nH]c3ccccc23)cc1[N+](=O)[O-] | 7.4* | 11% | -15% | -8% | 3
Cc1ccc(C)c(-c2ccc(C(=O)O)o2)c1 | 23 | · | · | · | i
CC(=O)C1=C(C)NC(SCC(=O)c2ccc(Cl)cc2)=C(C#N)C1CC(C)C (stereo not given) | -2 | 1% | 37% | -8% | -7
Cc1ccc(C(=O)CC(=O)c2ccc(C)cc2O)cc1 | 39* | ? | 38% | 3% | 87*
